For 1 sequence, binding signal results are on record in PMC7862700, “An all-to-all approach to the identification of sequence-specific readers for epigenetic DNA modifications on cytosine”.

Common to all, as to assay: DAPPL (digital affinity profiling via proximity ligation, sequencing); 10 mM Tris-HCl pH 7.5, 50 mM NaCl, 1 mM DTT, 4% glycerol, room temperature, 30 min; GST-TFs on glutathione beads, 16-mer random dsDNA library, 0.1% formaldehyde crosslink after washing; high values mean tight binding
What all share (conditions): protein: recombinant; tags: N-terminal GST; dsDNA, one strand shown

One experiment concerns the target T1, ELK1 (Homo sapiens, UniProt P19419 1-428).
T1 sequence: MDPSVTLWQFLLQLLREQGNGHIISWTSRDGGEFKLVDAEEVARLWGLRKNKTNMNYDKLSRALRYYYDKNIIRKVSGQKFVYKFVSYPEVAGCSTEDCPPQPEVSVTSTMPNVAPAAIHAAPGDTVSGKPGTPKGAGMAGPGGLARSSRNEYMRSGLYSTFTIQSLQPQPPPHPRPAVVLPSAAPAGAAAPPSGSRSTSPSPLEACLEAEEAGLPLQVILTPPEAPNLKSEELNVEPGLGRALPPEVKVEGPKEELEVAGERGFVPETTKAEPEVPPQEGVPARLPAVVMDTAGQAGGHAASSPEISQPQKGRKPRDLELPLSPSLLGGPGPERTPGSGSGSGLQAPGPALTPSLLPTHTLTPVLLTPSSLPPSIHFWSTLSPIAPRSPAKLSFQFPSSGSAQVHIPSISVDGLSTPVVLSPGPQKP
A digest of the protocol: (§1)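 The binding signal reported is, for every hexamer, its read frequency for a factor over its read frequency for the tag-only sample. Reads came from pools of yeast-expressed, GST-fused human transcription factors on glutathione beads, barcoded with DNA and mixed with that sample, which were incubated with 200 nmole of a random double-stranded 16-mer DNA library in Tris/NaCl/DTT/glycerol buffer at room temperature for 30 min. After washing, the pools were crosslinked with 0.1% formaldehyde, proximity-ligated with BsaI/T4 ligase for 1 h at 37 °C, PCR-amplified and sequenced on an Illumina NextSeq500.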

The next experiment addresses T2, GABPA (Homo sapiens, UniProt Q06546 1-454).
T2 sequence: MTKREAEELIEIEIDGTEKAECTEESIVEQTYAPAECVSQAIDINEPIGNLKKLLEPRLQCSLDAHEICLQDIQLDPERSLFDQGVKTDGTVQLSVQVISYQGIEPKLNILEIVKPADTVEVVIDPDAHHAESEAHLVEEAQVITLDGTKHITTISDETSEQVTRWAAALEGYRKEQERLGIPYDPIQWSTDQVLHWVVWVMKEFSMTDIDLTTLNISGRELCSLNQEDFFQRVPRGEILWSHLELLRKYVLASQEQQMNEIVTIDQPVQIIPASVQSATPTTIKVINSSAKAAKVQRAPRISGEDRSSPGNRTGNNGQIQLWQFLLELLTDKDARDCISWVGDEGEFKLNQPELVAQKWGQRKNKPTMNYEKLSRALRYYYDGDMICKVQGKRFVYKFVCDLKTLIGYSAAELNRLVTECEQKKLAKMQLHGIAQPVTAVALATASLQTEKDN
The gist of the method:
as §1

The target of the next experiment is T3, ERG (Homo sapiens, UniProt P11308 1-479).
T3 sequence: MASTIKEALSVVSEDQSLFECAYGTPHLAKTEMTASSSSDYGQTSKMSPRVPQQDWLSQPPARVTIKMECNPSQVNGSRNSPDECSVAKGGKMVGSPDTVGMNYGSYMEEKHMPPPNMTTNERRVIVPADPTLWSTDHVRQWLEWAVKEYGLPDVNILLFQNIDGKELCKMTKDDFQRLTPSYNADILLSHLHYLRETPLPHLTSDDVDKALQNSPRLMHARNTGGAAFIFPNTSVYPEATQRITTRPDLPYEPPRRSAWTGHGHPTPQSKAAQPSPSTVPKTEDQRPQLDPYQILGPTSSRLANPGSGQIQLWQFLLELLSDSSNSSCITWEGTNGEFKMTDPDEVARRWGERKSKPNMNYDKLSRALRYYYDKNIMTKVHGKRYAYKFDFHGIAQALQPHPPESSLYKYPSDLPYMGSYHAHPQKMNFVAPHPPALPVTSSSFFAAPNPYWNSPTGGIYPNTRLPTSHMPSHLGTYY
The gist of the method: as §1

The next experiment deals with ELF1 (Homo sapiens, UniProt P32519 1-619). A digest of the protocol:
as §1

In the next experiment the target is T4, EHF (Homo sapiens, UniProt Q9NZC4 1-300).
T4 sequence: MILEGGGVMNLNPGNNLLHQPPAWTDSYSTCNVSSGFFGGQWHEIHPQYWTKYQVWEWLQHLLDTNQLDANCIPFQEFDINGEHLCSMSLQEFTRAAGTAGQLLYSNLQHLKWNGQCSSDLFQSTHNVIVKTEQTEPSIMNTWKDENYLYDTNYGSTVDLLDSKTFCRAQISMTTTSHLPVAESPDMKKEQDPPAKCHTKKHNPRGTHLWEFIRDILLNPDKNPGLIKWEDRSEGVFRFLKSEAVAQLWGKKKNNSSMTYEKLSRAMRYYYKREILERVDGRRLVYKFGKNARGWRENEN
A digest of the protocol:
as §1

A further experiment addresses SPIB (Homo sapiens, UniProt Q01892 1-262). The gist of the method: as §1
The target in another experiment is T5, FEV (Homo sapiens, UniProt Q99581 1-238).
T5 sequence: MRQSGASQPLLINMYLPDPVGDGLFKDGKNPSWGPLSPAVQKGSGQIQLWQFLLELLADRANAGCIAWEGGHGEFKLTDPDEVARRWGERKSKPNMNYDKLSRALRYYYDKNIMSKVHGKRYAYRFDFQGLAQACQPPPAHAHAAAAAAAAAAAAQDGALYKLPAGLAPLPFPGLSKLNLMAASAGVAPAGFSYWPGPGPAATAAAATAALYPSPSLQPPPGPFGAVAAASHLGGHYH
A digest of the protocol:
as §1

The target of another experiment is ETV5 (Homo sapiens, UniProt P41161 1-510). The gist of the method: as §1
For a further experiment, the target named is ELF4 (Homo sapiens, UniProt Q99607 1-663). A digest of the protocol: as §1
The target in the next experiment is T6, ELK4 (Homo sapiens, UniProt P28324-2 1-405).
T6 sequence: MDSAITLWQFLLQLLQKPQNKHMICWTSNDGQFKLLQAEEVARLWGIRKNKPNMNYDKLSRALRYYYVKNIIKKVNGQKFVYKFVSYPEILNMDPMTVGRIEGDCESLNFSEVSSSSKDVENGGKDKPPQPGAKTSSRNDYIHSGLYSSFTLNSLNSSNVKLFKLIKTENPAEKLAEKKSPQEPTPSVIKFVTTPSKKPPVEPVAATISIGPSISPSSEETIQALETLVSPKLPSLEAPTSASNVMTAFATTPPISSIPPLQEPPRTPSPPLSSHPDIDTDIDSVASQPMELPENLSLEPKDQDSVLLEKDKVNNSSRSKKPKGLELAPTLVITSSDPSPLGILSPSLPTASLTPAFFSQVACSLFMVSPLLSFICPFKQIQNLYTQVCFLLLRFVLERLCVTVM
The gist of the method:
as §1

Chain of ETV5 (P41161 whole entry): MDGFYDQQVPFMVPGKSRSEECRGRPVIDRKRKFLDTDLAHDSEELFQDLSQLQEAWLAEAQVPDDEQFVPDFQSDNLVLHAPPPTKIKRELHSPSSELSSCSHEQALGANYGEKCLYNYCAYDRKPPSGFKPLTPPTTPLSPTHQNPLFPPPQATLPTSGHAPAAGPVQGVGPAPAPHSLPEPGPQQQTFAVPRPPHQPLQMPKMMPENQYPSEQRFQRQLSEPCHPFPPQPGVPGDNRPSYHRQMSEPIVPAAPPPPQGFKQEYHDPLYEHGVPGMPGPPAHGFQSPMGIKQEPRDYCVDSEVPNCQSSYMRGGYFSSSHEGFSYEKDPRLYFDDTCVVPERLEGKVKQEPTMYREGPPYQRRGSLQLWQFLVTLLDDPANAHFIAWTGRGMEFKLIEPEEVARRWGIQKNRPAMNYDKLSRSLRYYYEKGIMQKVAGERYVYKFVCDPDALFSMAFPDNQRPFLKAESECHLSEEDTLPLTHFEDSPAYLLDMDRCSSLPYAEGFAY
Chain of ELF4 (Q99607 whole entry): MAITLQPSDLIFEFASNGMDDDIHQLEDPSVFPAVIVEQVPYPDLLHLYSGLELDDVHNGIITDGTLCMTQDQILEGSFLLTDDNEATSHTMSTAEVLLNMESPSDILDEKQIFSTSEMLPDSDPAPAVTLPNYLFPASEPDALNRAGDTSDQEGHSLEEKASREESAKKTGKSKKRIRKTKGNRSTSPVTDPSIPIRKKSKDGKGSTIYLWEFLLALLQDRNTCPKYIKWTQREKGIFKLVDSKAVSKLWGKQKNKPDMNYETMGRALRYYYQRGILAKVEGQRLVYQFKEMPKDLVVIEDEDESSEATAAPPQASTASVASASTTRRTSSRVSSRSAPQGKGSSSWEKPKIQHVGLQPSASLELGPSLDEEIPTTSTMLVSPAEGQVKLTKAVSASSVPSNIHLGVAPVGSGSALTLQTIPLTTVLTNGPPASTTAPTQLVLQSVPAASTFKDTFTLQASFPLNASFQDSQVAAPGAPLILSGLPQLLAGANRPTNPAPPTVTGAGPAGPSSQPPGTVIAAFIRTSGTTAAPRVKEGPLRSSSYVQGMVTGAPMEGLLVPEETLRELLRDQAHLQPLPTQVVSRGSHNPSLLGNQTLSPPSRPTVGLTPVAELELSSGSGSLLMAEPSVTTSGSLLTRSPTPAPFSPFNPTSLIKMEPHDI
Chain of ELF1 (P32519 whole entry): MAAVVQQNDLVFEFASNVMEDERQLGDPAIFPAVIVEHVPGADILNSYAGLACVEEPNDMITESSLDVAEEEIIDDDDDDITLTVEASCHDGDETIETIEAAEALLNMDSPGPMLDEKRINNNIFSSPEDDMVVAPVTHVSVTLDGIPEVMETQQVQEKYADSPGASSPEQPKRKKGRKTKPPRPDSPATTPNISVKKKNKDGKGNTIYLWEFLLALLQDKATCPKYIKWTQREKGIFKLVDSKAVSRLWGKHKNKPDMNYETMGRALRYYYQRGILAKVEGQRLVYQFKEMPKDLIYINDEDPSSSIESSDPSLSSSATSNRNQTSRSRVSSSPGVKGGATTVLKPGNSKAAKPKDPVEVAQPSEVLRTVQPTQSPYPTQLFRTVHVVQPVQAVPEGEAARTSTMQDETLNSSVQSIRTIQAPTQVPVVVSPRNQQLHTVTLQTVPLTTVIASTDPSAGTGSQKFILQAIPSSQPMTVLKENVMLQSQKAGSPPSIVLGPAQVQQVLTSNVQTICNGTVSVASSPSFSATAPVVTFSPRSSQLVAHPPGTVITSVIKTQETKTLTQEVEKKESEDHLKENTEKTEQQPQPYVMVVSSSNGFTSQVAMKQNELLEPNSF
Chain of SPIB (Q01892 whole entry): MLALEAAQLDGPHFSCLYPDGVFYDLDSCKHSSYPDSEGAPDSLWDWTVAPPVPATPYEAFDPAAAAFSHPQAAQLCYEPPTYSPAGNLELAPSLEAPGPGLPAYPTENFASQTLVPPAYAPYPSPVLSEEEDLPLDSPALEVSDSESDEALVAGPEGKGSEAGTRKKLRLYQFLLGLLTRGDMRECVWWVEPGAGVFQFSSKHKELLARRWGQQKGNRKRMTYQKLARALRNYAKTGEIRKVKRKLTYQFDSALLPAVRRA

As for GGTAAA, the binding signal in the experiment with ELK1 is 1.1 fold enrichment (6-mer frequency, TF over GST control); with GABPA it was 1.07 fold enrichment (6-mer frequency, TF over GST control); with ERG, 1.04 fold enrichment (6-mer frequency, TF over GST control); in the experiment with ELF1, 1.08 fold enrichment (6-mer frequency, TF over GST control); with EHF, 1.05 fold enrichment (6-mer frequency, TF over GST control); with SPIB, 1.08 fold enrichment (6-mer frequency, TF over GST control). Further, the binding signal in the experiment with FEV was 1.02 fold enrichment (6-mer frequency, TF over GST control); with ETV5, 1.06 fold enrichment (6-mer frequency, TF over GST control); with ELF4 it was 1.04 fold enrichment (6-mer frequency, TF over GST control); in the experiment with ELK4, 1.11 fold enrichment (6-mer frequency, TF over GST control).
